# Several values for one entry are separate records, joined by “and”; a condition that tells them apart may be missing. Identical values can stand only once. Results filed as inconclusive are left out. Activity calls are given as the source filed them. Unless noted, no stated cut-off is given here; in the data, active means inhibition above about 80%; inactive means the rest.
# What was measured:
# [1] = viability loss in pontine glioma line – cell-based, SU-DIPG-XXV, MIPE5.0, CellTiter-Glo, qHTS, dose response (AID 1347065; cut-off not given, nearly all actives have AC50 up to about 26 µM;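 further: cells exposed to compound for 48 hours before ATP readout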); details: CellTiter-Glo ATP luminescence
# [2] = SU-DIPG-VI glioma cell viability, MIPE4.0 library, CellTiter-Glo luminescence, qHTS (AID 1347066; cut-off not given, nearly all actives have AC50 up to about 30 µM;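 further: cells exposed to compound for 48 hours before readout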); details: CellTiter-Glo ATP luminescence
# [3] = JHH-DIPG-1 glioma cell viability, MIPE5.0 library, CellTiter-Glo luminescence, qHTS (AID 1347067; cut-off not given, nearly all actives have AC50 up to about 26 µM;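 further: cells exposed to compound for 48 hours before readout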); details: JHH-DIPG-1 glioma viability, CellTiter-Glo ATP luminescence
# [4] = SU-DIPG-XXV glioma cell viability, MIPE5.0 library, qHTS (AID 1347068; cut-off not given, nearly all actives have IC50 up to about 30 µM;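 further: cells exposed to compound for 48 hours before viability readout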)
# [5] = sensitizers of A549 cells to miR-34 induction, primary screen, imaging, A549 dox-inducible miR-34, nuclei and caspase counts (AID 1347080;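 active means compounds whose cell count with miR-34 switched on is under 0.7 times the count with it off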); details: A549 miR-34 inducible, Hoechst nuclei count, 48 h
# [6] = survival rescue of mitochondrial mutant cells in low glucose, primary screen, MELAS cybrids, Rieske KO mouse fibroblasts, CellTiter-Glo (AID 1508586;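 active means mean z-score across replicates of 1.96 or higher in either the MELAS or the Rieske mutant cell line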;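 further: z relative to plate mean and SD of compound and empty wells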)
# [7] = target: NAD(+) hydrolase SARM1 (Homo sapiens) (UniProt Q6SZW1); test: SARM1 TIR NADase inhibitors, cell lysate, NAD-Glo luminescence (AID 1508614;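 active means compound whose remaining NAD level is above about 45 nM, limit read from the data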); details: SAM-TIR HEK293T lysate NADase, at 1 µM, stronger effect = higher value
# NAD(+) hydrolase SARM1 (Homo sapiens), sequence (Q6SZW1 whole entry, looked up, the tested form may be a part): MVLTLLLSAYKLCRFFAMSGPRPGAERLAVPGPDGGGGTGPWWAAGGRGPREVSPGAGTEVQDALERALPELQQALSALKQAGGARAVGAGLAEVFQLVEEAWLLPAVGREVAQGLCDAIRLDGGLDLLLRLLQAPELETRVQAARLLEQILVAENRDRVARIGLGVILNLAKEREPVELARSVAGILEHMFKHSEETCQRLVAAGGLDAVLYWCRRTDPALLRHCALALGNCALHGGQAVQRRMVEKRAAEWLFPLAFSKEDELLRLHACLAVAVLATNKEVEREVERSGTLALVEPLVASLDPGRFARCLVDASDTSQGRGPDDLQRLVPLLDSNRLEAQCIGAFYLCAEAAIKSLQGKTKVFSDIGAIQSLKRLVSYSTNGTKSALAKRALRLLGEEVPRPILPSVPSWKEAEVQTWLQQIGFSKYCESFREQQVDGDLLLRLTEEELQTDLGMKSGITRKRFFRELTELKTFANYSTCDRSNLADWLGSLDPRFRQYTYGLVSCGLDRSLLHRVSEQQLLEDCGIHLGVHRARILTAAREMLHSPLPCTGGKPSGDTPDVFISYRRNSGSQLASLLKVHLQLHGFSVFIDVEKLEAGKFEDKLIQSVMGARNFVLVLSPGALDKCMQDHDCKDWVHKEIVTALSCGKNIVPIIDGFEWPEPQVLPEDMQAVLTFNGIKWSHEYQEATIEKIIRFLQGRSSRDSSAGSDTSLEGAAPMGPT
# [8] = target: Mitogen-activated protein kinase 7 (Homo sapiens) (UniProt Q13164); test: ERK5 transactivation activators in reporter cells, primary screen, cell-based, HTS (AID 1508626;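 active means luciferase signal above three times the same-plate solvent-only control wells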;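 further: luciferase driven by Gal4-ERK5 fusion binding five Gal4 sites before minimal TATA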); details: HeLa Gal4-ERK5 transactivation, 18 h, at 5 µM, stronger effect = higher value
# Mitogen-activated protein kinase 7 (Homo sapiens), sequence (Q13164 whole entry, looked up, the tested form may be a part): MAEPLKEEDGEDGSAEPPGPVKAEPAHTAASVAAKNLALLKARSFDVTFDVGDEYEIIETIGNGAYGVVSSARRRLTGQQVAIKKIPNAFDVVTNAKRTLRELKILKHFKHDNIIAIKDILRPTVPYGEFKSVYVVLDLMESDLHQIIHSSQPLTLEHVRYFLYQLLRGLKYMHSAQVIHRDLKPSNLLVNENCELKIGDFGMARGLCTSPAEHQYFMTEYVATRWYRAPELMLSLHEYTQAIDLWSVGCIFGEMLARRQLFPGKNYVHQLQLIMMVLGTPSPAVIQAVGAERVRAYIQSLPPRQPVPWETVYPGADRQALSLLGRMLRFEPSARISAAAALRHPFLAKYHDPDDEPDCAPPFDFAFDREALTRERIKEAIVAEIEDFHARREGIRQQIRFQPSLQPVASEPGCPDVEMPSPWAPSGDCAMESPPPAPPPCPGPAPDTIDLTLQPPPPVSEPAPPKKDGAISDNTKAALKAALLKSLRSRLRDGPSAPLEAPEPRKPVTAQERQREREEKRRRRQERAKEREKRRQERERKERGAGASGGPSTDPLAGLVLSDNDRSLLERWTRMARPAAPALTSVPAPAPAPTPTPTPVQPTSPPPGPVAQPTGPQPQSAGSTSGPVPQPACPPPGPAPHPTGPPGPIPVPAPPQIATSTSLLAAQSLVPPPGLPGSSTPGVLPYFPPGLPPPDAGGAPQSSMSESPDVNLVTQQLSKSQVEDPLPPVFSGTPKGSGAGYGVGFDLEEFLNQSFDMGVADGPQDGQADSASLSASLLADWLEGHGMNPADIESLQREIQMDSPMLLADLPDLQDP
# [9] = LFS_MB_P medulloblastoma growth inhibition, cell-based, chromothripsis tumors, cisplatin or BGB combos (AID 1671449); details: LFS_MB_P medulloblastoma cells;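 further: cells exposed for 96 hours; 0% = vehicle DMSO and 100% = killing by high DMSO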
# [10] = HDN33 neuroblastoma growth inhibition, cell-based, chromothripsis tumors, cisplatin or BGB combos (AID 1671450); details: HDN33 neuroblastoma cells, stronger effect = higher value;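 further: cells exposed to compound for four days; 0% = vehicle DMSO and 100% = cell killing by high DMSO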
# [11] = ICB984 medulloblastoma cell growth inhibition, synergistic combos for chromothripsis tumors, cisplatin or BGB combos (AID 1671451; call rule not given here;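 further: cells exposed for 96 hours before readout; 0% = vehicle DMSO and 100% = killing by high DMSO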); details: ICB984 medulloblastoma cells, drug combinations, stronger effect = higher value
# [12] = LFS_MB_1R medulloblastoma cell growth inhibition, synergistic combos for chromothripsis tumors, cisplatin or BGB combos (AID 1671452); details: LFS_MB_1R medulloblastoma cells, stronger effect = higher value;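 further: cells exposed for 96 hours before readout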
# [13] = HTB85 osteosarcoma cell growth inhibition, synergistic combos for chromothripsis tumors, BGB or cisplatin IC20 combos (AID 1671453); details: HTB85 osteosarcoma cells, drug combinations, stronger effect = higher value;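 further: cells exposed for 96 hours before readout; 0% = vehicle DMSO and 100% = high DMSO killing control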
# [14] = CRL2098 osteosarcoma cell growth inhibition, synergistic combos for chromothripsis tumors, BGB or cisplatin IC20 combos (AID 1671454); details: CRL2098 osteosarcoma cells, drug combinations, stronger effect = higher value;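 further: cells exposed for 96 h before readout; 0% = vehicle DMSO and 100% = killing by high DMSO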
# [15] = HD-MB03 medulloblastoma cell growth inhibition, synergistic combos for chromothripsis tumors, BGB or cisplatin IC20 combos (AID 1671455; in the data active means inhibition above about 83%;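 further: 0% = vehicle DMSO and 100% = high DMSO as cytotoxic control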); details: HD-MB03 medulloblastoma cells, stronger effect = higher value
# [16] = measured here: combination with BGB IC40, at 0.05 µM
smiles,measurement,setting,value
CN(C)c1ccc(C(=C2C=CC(=[N+](C)C)C=C2)c2ccc(N(C)C)cc2)cc1,AC50,[1],833 nM (active)
same,AC50,[2],372 nM (active)
same,AC50,[3],1860 nM (active)
same,IC50,[4],2630 nM (active)
same,fold change,"[5]; stronger effect = lower value, cell number ratio, induced over uninduced",0.999 (inactive) and 0.737 (inactive)
same,fold change,[5]; measured here: relative caspase fold change +Dox/-Dox,0.9 and 1.26
same,cell count,"[5]; measured here: total cells with miR-34 induction, stronger effect = lower value",1530 and 788
same,cell count,[5]; measured here: total cells without miR-34 induction,1530 and 1070
same,z-score,"[6]; MELAS cybrid survival, CellTiter-Glo 48 h, stronger effect = higher value",3.09 (active)
same,z-score,"[6]; Rieske KO mouse fibroblast survival, CellTiter-Glo 72 h",-2.82
same,remaining NAD,[7],10 nM (inactive)
same,luciferase signal,[8],104 AU (inactive)
same,inhibition,"[9]; at 0.5 µM, stronger effect = higher value",-1.03% (inactive)
same,inhibition,"[9]; measured here: combination with BGB IC20, at 0.005 µM",-15.3%
same,inhibition,"[9]; measured here: combination with BGB IC40, at 0.005 µM",-20.2%
same,inhibition,[9]; [16],-19.9%
same,inhibition,"[9]; measured here: combination with cisplatin, at 0.5 µM, stronger effect = higher value",-17.8%
same,inhibition,"[9]; measured here: combination with cisplatin, at 5 µM, stronger effect = higher value",112%
same,inhibition,"[10]; BGB combo, at 5 µM",99.3%
same,inhibition,[10]; at 0.5 µM,99.6% (active)
same,inhibition,"[10]; cisplatin combo, at 5 µM",99.6%
same,inhibition,"[10]; measured here: with BGB IC20 combination, at 0.5 µM",99.7%
same,inhibition,"[10]; measured here: with cisplatin IC20 combination, at 0.5 µM",99.6%
same,inhibition,"[10]; single agent, at 5 µM",99.7%
same,inhibition,"[11]; BGB IC20 combo, at 0.005 µM",79.3%
same,inhibition,"[11]; BGB IC40 combo, at 0.005 µM",87.3%
same,inhibition,"[11]; BGB IC40 combo, at 0.05 µM",98.5%
same,inhibition,[11]; at 0.5 µM,-35.3% (inactive)
same,inhibition,"[11]; cisplatin combo, at 0.05 µM",98.5%
same,inhibition,"[11]; cisplatin combo, at 0.5 µM",-53%
same,inhibition,"[11]; cisplatin combo, at 5 µM",-16%
same,inhibition,"[11]; measured here: 5 uM single agent, at 5 µM",6.83%
same,inhibition,[12]; at 0.5 µM,80.9% (active)
same,inhibition,[12]; [16],-11%
same,inhibition,"[12]; measured here: combination with cisplatin, at 0.5 µM",82.3%
same,inhibition,"[12]; measured here: combination with cisplatin, at 5 µM",104%
same,inhibition,[13]; at 0.5 µM,88.8% (active)
same,inhibition,"[13]; measured here: with BGB IC20, at 0.5 µM",84.9%
same,inhibition,"[13]; measured here: with BGB IC20, at 5 µM",94%
same,inhibition,"[13]; measured here: with cisplatin IC20, at 0.5 µM",92.7%
same,inhibition,"[13]; measured here: with cisplatin IC20, at 5 µM",97.1%
same,inhibition,"[13]; single agent, at 5 µM",96.8%
same,inhibition,[14]; at 0.5 µM,75.8% (inactive)
same,inhibition,"[14]; measured here: combination with BGB at IC20, at 0.5 µM",79.9%
same,inhibition,"[14]; measured here: combination with cisplatin at IC20, at 0.5 µM",70.6%
same,inhibition,[15]; at 0.5 µM,59.5% (inactive)
same,inhibition,"[15]; measured here: combo with BGB at IC20, at 0.5 µM",60.7%
same,inhibition,"[15]; measured here: combo with cisplatin at IC20, at 0.5 µM",47%

# — PubChem BioAssay
